Bioassay records as filed in PubChem.
VDR inhibitor: Inhibitors of the vitamin D receptor (VDR): qHTS | Vitamin D3 receptor (Homo sapiens), P11473 | VDR-SRC2-3 peptide fluorescence polarization, 2 h | Potency, µM, for inactives: max response, negative = inhibition, usual class: inhibitors | 0.93% of 400,000 active
Target sequence (P11473 whole entry, looked up): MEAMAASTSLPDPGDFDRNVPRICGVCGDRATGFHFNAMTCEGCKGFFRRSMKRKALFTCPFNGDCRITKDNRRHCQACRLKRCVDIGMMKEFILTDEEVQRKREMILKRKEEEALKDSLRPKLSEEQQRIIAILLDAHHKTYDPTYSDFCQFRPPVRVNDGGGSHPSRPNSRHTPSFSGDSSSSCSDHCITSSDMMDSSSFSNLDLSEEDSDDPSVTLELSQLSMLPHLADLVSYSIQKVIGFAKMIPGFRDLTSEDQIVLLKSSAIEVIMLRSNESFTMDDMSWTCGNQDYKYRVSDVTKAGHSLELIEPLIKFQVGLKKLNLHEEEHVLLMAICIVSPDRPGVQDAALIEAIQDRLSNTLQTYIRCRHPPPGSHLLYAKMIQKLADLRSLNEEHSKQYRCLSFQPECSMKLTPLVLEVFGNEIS
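Fluorescence polarization assay measuring small-molecule disruption of VDR binding to the coregulator peptide SRC2-3. Compounds were pin-transferred (23 nl) into the reagent mix and incubated 2 h at room temperature before reading.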
PLK1 PBD block: qHTS for Inhibitors of PLK1-PDB (polo-like kinase 1 - polo-box domain): Primary Screen; Serine/threonine-protein kinase PLK1 (Homo sapiens), P53350; Plk1 PBD binding of FITC phosphopeptide, fluorescence polarization; Potency, µM, for the others: max response, negative = inhibition, usual class: inhibitors; 2.8% of 360,000 active; AID 720504, 2013; further: series mostly up to about 57 µM; nearly all actives have a fitted effect of over 65% in size
GCN5L2 inh: qHTS Assay for Inhibitors of GCN5L2; GCN5L2 HAT assay, ThioGlo1 CoA-SH fluorescence; Potency, µM (doses to about 58.9 µM), for the others: top-dose activity change, negative = inhibition, hits mostly inhibitors; 0.21% of 390,000 active
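Fluorescence readout, Ex340nm/Em540nm: ThioGlo1 (50uM final) reacts with free CoA thiol released as 20nM GCN5L2 acetylates H3(1-25) peptide (75uM) using acetyl-CoA (70uM). Compound and enzyme sat 15 min beforehand; 20 min room-temperature reaction.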
ALOX12 inh: Primary qHTS assay for inhibitors of human arachidonate 12S-lipoxygenase (ALOX12): Round 2; purified 12hLO, xylenol orange hydroperoxide absorbance; Polyunsaturated fatty acid lipoxygenase ALOX12 (Homo sapiens), P18054; Potency, µM (series often up to 108 µM), without a hit: at the top dose activity change, negative = inhibition, usual class: inhibitors; AID 1671190, 2021; 1.1% of 580,000 active
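Purified human 12hLO (150 nM final) in 25 mM Hepes, 0.01% Triton X-100, pH 7.0 was preincubated 15 min at room temperature with compound. Then 40 uM arachidonic acid was added, 30 min. Hydroperoxide was read by Fe-XO absorbance ratio 573/405 nm.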
* = called active by the depositor; ? = inconclusive; / = not tested or not shown; ! = a repeat was not active; [ ] = dose if it differs, or a comment. An excerpt weighted towards active compounds, which were near 3% of everything screened. The call rests on the fitted dose curve; in most records, active means well fitted curve in the direction sought with a large enough effect; inconclusive means small, poorly fitted or top-dose-only effect, or another doubt; inactive means no such curve, though single readings can be large; an effect the other way counts as inactive or inconclusive. On the % scale 0 is the no-effect control and ±100 the full control effect; potency means the concentration at half of the fitted maximal effect.

SMILES	VDR inhibitor	PLK1 PBD block	GCN5L2 inh	ALOX12 inh
CC1CCC(NC(=O)c2ccc(Cl)nc2)CC1 (stereo not drawn)	/	/	/	29%
COc1ccccc1C(=O)NC(=S)Nc1cccc2cc(O)ccc12	7%	-20%	/	402%
C[n+]1ccccc1/C=C1\Sc2ccccc2N1CCO	-2%	10%	-24%	224%
CCc1cc2c(cc1C1(C)OCCO1)C(C)(C)CCC2(C)C	/	/	/	8%
C=CCOc1ccc(/C=N/Nc2ccccn2)cc1OC	?	-25%	0%	-12%
O=C(C=Cc1ccco1)c1ccc2ccccc2c1	?	-11%	/	18µM*
COc1ccc(NC(=O)CCCS(=O)(=O)c2nc(-c3ccc(OC)c(OC)c3)cc(C(F)(F)F)n2)cc1OC	79µM*	/	-9%	-19%
O=C1CCc2cc(-c3csc(NC4CC4)n3)ccc2N1	/	/	/	35µM*
CCCCN(Cc1ccccc1)c1ccc(NS(=O)(=O)c2ccc(C(C)=O)cc2)cc1C(=O)O	/	/	/	4.5µM*
CCOCc1cnc(C)nc1NCC(=O)c1c(C)n(C)c2ccc(OC)cc12	-2%	-2%	0%	?
COc1ccc(C(=O)N2CCC3(CC2)NC(=O)N(c2cccc(F)c2)N3)cc1F	/	/	/	2µM*
COc1ccc(-c2nc(CSC(C)C(=O)Nc3ccccc3)co2)cc1 (stereo not drawn)	/	/	/	-7%
CCOc1ccc(NC(=O)C(=O)NCCN2CCN(S(=O)(=O)c3ccc(C)cc3)CC2)cc1	-22%	-5%	-1%	-10%
Cc1cc(C)c2nc(-c3ccccn3)cc(C(=O)NCCc3ccc(S(N)(=O)=O)cc3)c2c1	17%	30µM*	-9%	-7%
CCC(C)NC(=O)CSc1c2c(nc3ccccc13)CCCC2 (stereo not drawn)	-13%	17µM*	-2%	-1%
Cc1cc(S(=O)(=O)NCCO)c(C(C)C)cc1Br	/	/	/	3%
Cc1ccc(NC(=O)Nc2cccc(Cl)c2)c(C(=O)O)c1	?	19µM*	-13%	-5%
O=C(Cn1cnc2onc(-c3ccc(Cl)cc3)c2c1=O)Nc1ccc(F)cc1	13%	/	-5%	45µM*
Cc1ccc2nc(-c3cccnc3)cc(C(=O)O)c2c1	/	/	/	0%
Cc1ccc(C(=O)NC(=S)NCC2CCCO2)cc1Br (stereo not drawn)	-23%	1%	-2%	28µM*
CCN(CC)Cc1oc(-c2ccccc2)cc1C(=O)O	-25%	?	-7%	?
O=C(Cn1c(=O)oc2ccccc21)NCC1Cn2cccc2C(=O)N1Cc1cccnc1 (stereo not drawn)	/	/	/	62%
CCCC(=O)c1ccc(N2CCC(C)CC2)c(F)c1	-19%	24µM*	-4%	-4%
Cc1ccc(NC(=O)Cc2c(C(=O)O)n(C)c3ccccc23)cc1F	-17%	24µM*	-6%	-6%
CCC(C)c1ccc(-n2c(=O)c3ccccc3n3c(=S)[nH]nc23)cc1 (stereo not drawn)	-16%	21µM*	0%	-23%
SMILES	VDR inhibitor	PLK1 PBD block	GCN5L2 inh	ALOX12 inh
COCCCNC(=O)/C(C#N)=C/c1ccc(OCC(=O)O)c(OC)c1	-5%	21µM*	?	-21%
Cc1ccccc1-c1nn[nH]n1	-17%	-5%	0%	-1%
CC1=C/C(=C\c2ccc(Br)o2)C(=O)O1	2%	19µM*	-1%	-17%
CC(=O)NS(=O)(=O)c1cccnc1Nc1ccc(Cl)cc1	-3%	11µM*	-6%	-10%
COC(=O)c1ccn(Cc2ccc(Cl)c(Cl)c2)n1	/	/	/	5%
Nc1nccnc1C(=O)NCc1cc(Br)ccc1F	/	/	/	-36%
Nc1ccc(Sc2ccc([N+](=O)[O-])cc2)cc1	3%	-9%	-14%	?
CCCc1c(-c2ccc(Cl)cc2)ncn1Cc1cccc(-c2ccccc2)c1	/	?	/	5µM*
CC(C)n1nc(C(=O)N2CCN(c3ncccn3)CC2)c2ccccc2c1=O	/	/	/	1%
CC1CCC(C(=O)Nc2c(NC3CCCCC3)c3ccccc3oc2=O)CC1 (stereo not drawn)	/	/	/	-31%
O=C(CCCCCN1C(=O)c2cccc3cccc(c23)C1=O)NO	8%	/	-13%	3.5µM*
CCNC(=S)NN=C1c2ccccc2-c2ccccc21	-1%	-1%	-15%	35µM*
COc1cc(C(=O)/C=C/c2ccc(SC)cc2)ccc1O	/	/	/	40µM*
Cc1onc(-c2ccccc2)c1C(=O)NC(=S)Nc1sc2c(c1C#N)CCC(C)C2 (stereo not drawn)	?	9.5µM*	-10%	-25%
O=c1c(-c2ccc(O)cc2)coc2cc(O)cc(O)c12	6%	-9%	-11%	?
CCCS(=O)(=O)N1CCc2ccc(NC(=O)NC)cc21	/	/	/	-9%
COc1ccc(C(=O)CSc2ccc(-c3ccco3)nn2)cc1	-21%	-16%	34%	-26%
Cc1oc(-c2ccccc2)nc1CC(=O)NCC(C)(C)N1CCOCC1	/	/	/	-11%
CCCCNC(=O)c1cccc2cccnc12	/	/	/	7%
O=C(C1CCC(CNc2nc(=S)[nH]c3ccccc23)CC1)N1CCN(c2ccc(F)cc2)CC1 (stereo not drawn)	8%	21µM*	0%	-19%
CC(C)S(=O)(=O)N1CCC2(CC1)CC(N1CCN(c3ccccn3)CC1)CCO2 (stereo not drawn)	/	/	/	36%
COc1ccc(Nc2nc3ccccc3nc2NS(=O)(=O)c2cc(C)ccc2C)cc1	/	/	/	1%
CC(=O)Oc1cccc(/C=C2\C=C(c3ccc(C)cc3)OC2=O)c1	?	19µM*	-3%	?
CC1(C)CC(NC(=O)CCc2ccsc2)CC(C)(C)N1	/	/	/	-12%
CCOc1ccc2nc(N3C(=O)C(O)=C(C(=O)c4ccco4)C3c3ccco3)sc2c1 (stereo not drawn)	-4%	?	-21%	?
SMILES	VDR inhibitor	PLK1 PBD block	GCN5L2 inh	ALOX12 inh
O=C(CSc1nc(-c2cccs2)cc(C(F)(F)F)n1)Nc1ccccc1Cl	-4%	/	-7%	-24%
CCSc1n[nH]c2nc3c(c(=O)n12)C1(CCCC1)Cc1ccccc1-3	-2%	21µM*	-4%	0%
Cc1cc(C(=O)CSc2ncnc3ccccc23)c(C)n1C1CC1	-13%	-4%	-3%	16µM*!
COc1ccccc1NS(=O)(=O)c1cc(NC(=O)C2CCCC2)ccc1N1CCOCC1	?	15µM*	-3%	-28%
CCSc1ccccc1C(=O)n1nnc2ccccc21	50µM*	5.6µM*	/	-5%
Cc1ccc(C(C=O)C=O)cc1	/	/	/	-26%
O/C(=C\c1nc2ccccc2nc1/C=C(\O)c1ccccc1)c1ccccc1	79µM*	?	-5%	/
N#C/C(=C\c1ccc(O)c(O)c1)C(=O)NCCCc1ccccc1	?	-19%	-25%	28µM*!
